# Measured values taken from article PMC12136788.
# Whole data set: some 24,000 sequences, median “enrichment r” near 0.99, cut for the highest 2% near 3.7. The list comes from a sample in which the highest values are over-represented; it also holds similar and randomly drawn sequences.
# B1: chr2:168009416:168009417:-_ENSMUSG00000051149_ENSMUST00000088001|perfect_dup|FALSE|FALSE (ssRNA)
# RNA: GGGAGUUCUACAGUCCGACGAUCCAUAUGGUUGAGCAGAGUAUCUGUGGGUAAAUAGCGAUUACAGUAGAGGCAUUUGCUAGUAAAAUUGUGUAUUUUCAUAAUGUAGUUGGCUACUGCUGGGACUUUCUCAGCUUUAUGUUCCAACAGAGGAUUGAGCAUCA
# B2: chr1:84034342:84034343:-_ENSMUSG00000045658_ENSMUST00000168574|mus_mus|FALSE|FALSE (ssRNA)
# RNA: GGGAGUUCUACAGUCCGACGAUCGCCUGAGAAUGGUGAAAAUAGGCGUGGAGAUCUCCCAGCAGGAAGUGUUGGAAUAGGAGAGGAAAAAAAAAGUGAGAGGAGAGUCUGGAACCUUCCUCCCCAUCUGUACUCUCCUCAAGACAACAGAGGAUUGAGCAUCA
# B3: 133834401_133834521_965_CDS_ENSMUSG00000050890_ENSMUST00000105876|mouse|control|control (ssRNA)
# RNA: GGGAGUUCUACAGUCCGACGAUCUUUCAUUCGCCCAUUCAUAGACUUUUUCUUCACAGGGAUGAGAAGUUCCAUUUUGGGGUUUUCCAGAAGUGCCUCCCCAACAGGCACAAUUUCAGUCCCCUGCUUUACGUAACUCCCCAACAACAGAGGAUUGAGCAUCA
# B4: chr8:95500983:95500984:-_ENSG00000164944_ENST00000437199|hu_hu|hu_hu_hu_mus_True|78_78 (ssRNA)
# RNA: GGGAGUUCUACAGUCCGACGAUCAGAACACAUCUAUCGAGUAAAGGACCGUACAUGGACGACCUCUCCACUGCCUCCACUAACAAACUUUCCUCUCGAGCCUCCACUGCCGCUAUUUGUACUAGCCCAGGACGGUCCCAGGCCCAACAGAGGAUUGAGCAUCA
# B5: chr7:141450121:141450122:+_ENSG00000106028_ENST00000265304|hu_mus|hu_hu_hu_mus_True|38_68 (ssRNA)
# RNA: GGGAGUUCUACAGUCCGACGAUCUCAUCCGUUCUAUGCCUUUUCUUUUGUCUGGUCACUCAGAAAUAUAAUAUUAUCAGCUAUGAUUGUUGUUGCUUGUCGCCUCACAUUGUUUUUAUCCAUGUACUCGCCAUAGUCCACUUUCAACAGAGGAUUGAGCAUCA
# B6: chr8:98731313:98731314:+_ENSG00000147649_ENST00000336273|hu_mus|motif|central (ssRNA)
# RNA: GGGAGUUCUACAGUCCGACGAUCACAAGCUUUCUCCUGUUUUGGUCGGGCUUUUGAGGUAUUCACUGGAAGCUCUUCUCGGGUGUCCUUUUCUAGGUCUUCUGUGUCCUGUGUGUGAGAGUUAUCUUCCCCUUGCUUCUUCUUCAACAGAGGAUUGAGCAUCA
# B7: 93992280_93998312_1055_3pUTR_ENSMUSG00000055932_ENSMUST00000069718|mouse|control|control (ssRNA)
# RNA: GGGAGUUCUACAGUCCGACGAUCAUCAAAGGAUUUCAACGAGACGUCGCCAUCGUCUGAGUCAUUGAGGACAUUCUGCAGCGCCAACUGACAGCGUUCUAAGAUAUAAUCCAAGGUGCCUGUUGAGCACUCUGCCACACGGUGCAACAGAGGAUUGAGCAUCA
# B8: chrX:20248820:20248821:+_ENSMUSG00000001924_ENSMUST00000001989|mus_mus|mus_mus_mus_hu_True|58_88 (ssRNA)
# RNA: GGGAGUUCUACAGUCCGACGAUCGGCGAAGUCCGUCACCACAAAGUCAGGCUCUACCAGUGAGGCCACCAAGGAUUUAAAACUAAUCUUCUUAGGUACUUUGACCUGACUGACGAUGCCUCCACGGAUGUAGUCGGAGAAGUUCAACAGAGGAUUGAGCAUCA
# B9: chr17:60770872:60770873:+_ENSG00000011028_ENST00000303375|hu_hu|hu_hu_hu_mus_True|48_78 (ssRNA)
# RNA: GGGAGUUCUACAGUCCGACGAUCUCUUUAAAAAAAAAAAAAAAAAGACAAACAAUAAUAAUGGCACUCGAGAAUCAAGAACUACAAAGAAAGGGCCGCUUUGAGUUUUUGUUCACAUCGUCCUGCACUGGGACACGGGGACUGCAACAGAGGAUUGAGCAUCA
# B10: chr17:60770872:60770873:+_ENSG00000011028_ENST00000303375|hu_hu|hu_hu_hu_mus_True|18_78 (ssRNA)
# RNA: GGGAGUUCUACAGUCCGACGAUCUCUUUAAAAAAAAAAAAAAAAAGACAAACAAUAAUAAUGGCACUCGAGAAUCAAGAACUACAAUAGAGGGUCCGCUUUGAGUUUUUGUUCACAACAUUGUCCCCUGGGACACGGGGACUGCAACAGAGGAUUGAGCAUCA
# B11: chr2:204281756:204281757:+_ENSG00000138443_ENST00000261017|hu_hu|motif|central (ssRNA)
# RNA: GGGAGUUCUACAGUCCGACGAUCCUUUUCCAAGUAAGAACGUGGAGCCCACGGUGGGUCCUCUUCAGCAUAAGGAUCACGGUACUCAACCACAGCAGCUUCCUCCUCUUCGUAAUCUUCUGGAGGAGGAGGAGGUGGGGGAGACAACAGAGGAUUGAGCAUCA
# B12: chr4:76721835:76721836:+_ENSG00000138768_ENST00000264904|hu_mus|hu_hu_hu_mus_True|68_78 (ssRNA)
# RNA: GGGAGUUCUACAGUCCGACGAUCGUUUGGCUGGGGUUUCUGAGACGCUCUGGAAUAAACUCAUGUUUGCUAAUAAAAUCCUAGUUUCUCUAUGAAAUUCUCUUUGCCAAUCCUCUUCUCUAUUAGUUGCUUUAGUUUCUCUUUCAACAGAGGAUUGAGCAUCA
# B13: chr14:62224477:62224478:+_ENSMUSG00000035235_ENSMUST00000039562|mus_hu|FALSE|FALSE (ssRNA)
# RNA: GGGAGUUCUACAGUCCGACGAUCUUCAUUGAAAAUGAAAAACCCAUCUGUCACCUGUUCCCAGUAAAAAACUGAUUGUUCUAUGAAAUCGGCUGUUUUAGUCAGAUAGGAACUGAAGUUUGAAAGACAGCCUUUCCAAGUUGCCAACAGAGGAUUGAGCAUCA
# B14: 31895827_31897285_3242_CDS_ENSMUSG00000042323_ENSMUST00000112095|mouse|control|control (ssRNA)
# RNA: GGGAGUUCUACAGUCCGACGAUCCCAACAGCCGUACAACCAUUUUUCACCAGCUGAAUCCUCCCACAGUCUCUCAAUACACACUAUAUGUGGUUGUAGAUUGGCCUCCGCAGGUUCAACAUAGACAUAAUCUCCGACAUGAUACAACAGAGGAUUGAGCAUCA
# Target: T1, UNK ZnF1-3 (human, UniProt Q9C0B0 31-174)
# T1 sequence: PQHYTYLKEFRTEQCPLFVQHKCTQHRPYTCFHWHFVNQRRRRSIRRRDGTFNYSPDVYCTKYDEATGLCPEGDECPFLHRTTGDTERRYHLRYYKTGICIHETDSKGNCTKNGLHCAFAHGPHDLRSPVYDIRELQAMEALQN
# Assay: nsRBNS (natural sequence RNA bind-n-seq); RBNS binding buffer (assumed for nsRBNS): 25 mM Tris pH 7.5, 150 mM KCl, 3 mM MgCl2, 0.01% Triton X-100, 500 ug/ml BSA, 20 U/ml SUPERase-In, 4 C; UNK is unkempt and MSI1 is Musashi-1; names of the RNAs are library labels; protein concentration not given here; high values mean tight binding
row,Binder,binding signal [enrichment R]
1,B1,2.12
2,B2,1.32
3,B3,0.863
4,B4,1.53
5,B5,0.44
6,B6,0.279
7,B7,1.07
8,B8,0.887
9,B9,4.71
10,B10,4.19
11,B11,0.684
12,B12,0.621
13,B13,0.96
14,B14,1.01
